From PubChem BioAssay (EPA / NIEHS)
“And” between values parts separate entries of the source, which are not always exact repeats. Identical values can stand only once. Results filed as inconclusive are left out. A structure can be active in one record and inactive in another. The source made the active and inactive calls. How the source made its calls, unless noted: active means hit-call score of the fitted dose curve at least 0.9, where 1 is the maximum; inactive means score below 0.9.

Tests used:
[1] = read-out: Monocyte Chemoattractant Protein-1 (MCP1), CCL2 (gene 6347); assay: BSK_SAg_MCP1: BioMAP Diversity Plus: SAg Assay for Monocyte Chemoattractant Protein-1 (MCP1) Biomarker Activity (AID 2283090); conditions: primary human HUVEC with PBMC; actives raise or lower the signal
Method in brief: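 Values derive from bidirectional fitting of ELISA-measured MCP1 against DMSO controls. Readings were taken 24 h after dosing human vascular endothelial cells co-cultured with peripheral blood mononuclear cells under superantigen stimulation.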

[2] = read-out: E-selectin (Homo sapiens) (UniProt P16581); assay: BSK_SAg_Eselectin: BioMAP Diversity Plus: SAg Assay for Eselectin Biomarker Activity (AID 2283091); conditions: primary human HUVEC with PBMC; actives raise or lower the signal
Method in brief: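 Human umbilical vein endothelial cells co-cultured with peripheral blood mononuclear cells, SAg system. E-selectin is measured by ELISA 24 h after dosing and fitted bidirectionally against DMSO. Cytotoxicity is checked by SRB staining of parallel cultures.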

[3] = read-out: Monokine induced gamma interferon (MIG), CXCL9 (gene 4283); assay: BSK_SAg_MIG: BioMAP Diversity Plus: SAg Assay for Monokine induced gamma interferon (MIG) Biomarker Activity (AID 2283092); conditions: primary human HUVEC with PBMC; actives raise or lower the signal
Method in brief: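 Endothelial cells and PBMC were co-cultured, exposed to test chemicals, and sampled 24 h later. MIG was measured by ELISA, and responses were fitted in both directions relative to DMSO.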

[4] = BSK_SAg_PBMCCytotoxicity: PBMC Cytotoxicity Assessment in the BioMAP Diversity Plus: SAg Assay (AID 2283093); conditions: primary human HUVEC with PBMC;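 further: PBMC viability measured as Alamar Blue reduction fluorescence at 546/580 nm; fitted both ways against DMSO so a hit may be loss or gain of signal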;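 on AC50: PBMC superantigen activated with SEB plus TSST-1 one hour after compound addition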
Method in brief: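 Alamar Blue reduction (6 h, 546/580 nm) reports PBMC cytotoxicity after 90 h superantigen activation (SEB, TSST-1; 20 ng/mL final each) with 1 h compound pre-treatment. Gain or loss of signal fitted versus DMSO.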

[5] = read-out: Interleukin-8 (IL8), CXCL8 (gene 3576); assay: BSK_SAg_IL8: BioMAP Diversity Plus: SAg Assay for Interleukin-8 (IL8) Biomarker Activity (AID 2283094); conditions: primary human HUVEC with PBMC; actives raise or lower the signal
Method in brief: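 ELISA readout of IL-8 from a superantigen-activated endothelial/PBMC primary human co-culture, taken 24 h post-dosing and fitted in both directions against DMSO; parallel SRB total-protein staining flags overt cytotoxicity.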

[6] = BSK_SAg_SRB: Viability Assessment in the BioMAP Diversity Plus: SAg Assay (AID 2283096); conditions: primary human HUVEC with PBMC;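 further: cells read one day after compound addition; hits may be either gain or loss of signal compared with DMSO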
Method in brief: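 This overt-cytotoxicity endpoint quantifies protein in human endothelial/PBMC co-cultures at 24 h using SRB absorbance (560 nm) after trichloroacetic acid fixation. Values reflect signal change from the DMSO negative control, fitted bidirectionally.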

[7] = molecular target: human CYP19A1, CYP19A1 (gene 1588) (UniProt P11511); assay: NVS_ADME_hCYP19A1: NovaScreen (NVS) CYP450-related Enzyme Activity (ADME) Assay for human CYP19A1 (AID 2283098; active means hit-call score of the fitted dose curve at least 0.9, where 1 is the maximum;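 on AC50: potency for inhibitors seen as loss of fluorescent enzyme signal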)
Method in brief: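 Compounds were first screened at 10 uM in duplicate against purified enzyme, with a fluorogenic substrate and fluorescence intensity detection after 0.5 h. Inhibition appears as reduced signal against acetonitrile control.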

[8] = molecular target: human CYP1A1, CYP1A1 (gene 1543) (UniProt P04798); assay: NVS_ADME_hCYP1A1: NovaScreen (NVS) CYP450-related Enzyme Activity (ADME) Assay for human CYP1A1 (AID 2283100; active means hit-call score of the fitted dose curve at least 0.9, where 1 is the maximum)
Method in brief: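 Recombinant CYP1A1 with a fluorogenic substrate, cell-free, read 1 h after dosing; acetonitrile as negative control. Single-concentration screen at 10 uM in duplicate, then concentration-response up to 20 uM for chemicals meeting ~30% inhibition threshold.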

[9] = molecular target: human CYP2B6, CYP2B6 (gene 1555) (UniProt P20813); assay: NVS_ADME_hCYP2B6: NovaScreen (NVS) CYP450-related Enzyme Activity (ADME) Assay for human CYP2B6 (AID 2283101; active means hit-call score of the fitted dose curve at least 0.9, where 1 is the maximum)
Method in brief: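 Cell-free recombinant enzyme assay with a fluorogenic substrate; fluorescence intensity read 1 hour after dosing. Loss of signal relative to acetonitrile negative control indicates inhibition. Primary screen run in duplicate at 10 uM, actives then tested in concentration series.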

[10] = molecular target: human CYP1A2, CYP1A2 (gene 1544) (UniProt P05177); assay: NVS_ADME_hCYP1A2: NovaScreen (NVS) CYP450-related Enzyme Activity (ADME) Assay for human CYP1A2 (AID 2283102; active means hit-call score of the fitted dose curve at least 0.9, where 1 is the maximum;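 on AC50: potency for inhibition since loss of fluorescence marks reduced CYP1A2 activity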)
Method in brief: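 Recombinant human CYP1A2 from insect cells, cell-free, fluorogenic substrate; read 0.5 h after dosing with loss of fluorescence signal indicating inhibition. Primary screen in duplicate at 10 uM, acetonitrile as negative control.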

[11] = molecular target: human CYP2D6, CYP2D6 (gene 1565) (UniProt P10635); assay: NVS_ADME_hCYP2D6: NovaScreen (NVS) CYP450-related Enzyme Activity (ADME) Assay for human CYP2D6 (AID 2283107; active means hit-call score of the fitted dose curve at least 0.9, where 1 is the maximum)
Method in brief: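 Cell-free assay using recombinant human CYP2D6 expressed in insect cells, with a fluorogenic substrate read after 1 h. Primary screen in duplicate at 10 uM; actives followed up in concentration series. Loss of signal fitted relative to acetonitrile.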

[12] = molecular target: human CYP2C9, CYP2C9 (gene 1559) (UniProt P11712); assay: NVS_ADME_hCYP2C9: NovaScreen (NVS) CYP450-related Enzyme Activity (ADME) Assay for human CYP2C9 (AID 2283108; active means hit-call score of the fitted dose curve at least 0.9, where 1 is the maximum)
Method in brief: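 Cell-free assay of recombinant human CYP2C9 produced in Sf9 cells, with enzyme activity read by fluorescence intensity 0.75 h after compound addition. Loss of signal versus an acetonitrile negative control indicates inhibition. Primary screen used 10 uM in duplicate; actives were retested in concentration series.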

[13] = molecular target: Cytochrome P450 3A4 (Homo sapiens) (UniProt P08684); assay: NVS_ADME_hCYP3A4: NovaScreen (NVS) CYP450-related Enzyme Activity (ADME) Assay for human CYP3A4 (AID 2283110; active means hit-call score of the fitted dose curve at least 0.9, where 1 is the maximum)
Method in brief: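 Activity is derived from decreased fluorescence intensity relative to acetonitrile, measured 0.33 hour after dosing insect-cell-expressed CYP3A4 in a cell-free format. Screening used 10 uM in duplicate before concentration-response follow-up.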

[14] = molecular target: Cytochrome P450 2C19 (Homo sapiens) (UniProt P33261); assay: NVS_ADME_hCYP2C19: NovaScreen (NVS) CYP450-related Enzyme Activity (ADME) Assay for human CYP2C19 (AID 2283113; active means hit-call score of the fitted dose curve at least 0.9, where 1 is the maximum;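 on AC50: potency for inhibition seen as loss of fluorescent signal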)
Method in brief: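 Cell-free recombinant human CYP2C19 from insect cells, fluorescent substrate; activity read by fluorescence intensity 1 h after dosing. Primary screen in duplicate at 10 uM; actives retested in concentration series. Signal loss versus acetonitrile negative control.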

[15] = molecular target: rat CYP2A1, Cyp2a1 (gene 24894) (UniProt P11711); assay: NVS_ADME_rCYP2A1: NovaScreen (NVS) CYP450-related Enzyme Activity (ADME) Assay for rat CYP2A1 (AID 2283114)
Method in brief: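 Cell-free fluorescence enzyme-activity read on recombinant rat CYP2A1, taken 0.75 h post-dosing. Compounds were screened in duplicate at 10 uM, then hits tested in concentration series (max 20 uM); inhibition scored relative to acetonitrile baseline.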

[16] = BSK_SAg_Proliferation: Cell Proliferation Assessment in the BioMAP Diversity Plus: SAg Assay (AID 2283095); conditions: primary human HUVEC with PBMC;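 further: relative cell number as total protein by SRB absorbance in sub-confluent culture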
Method in brief: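 Relative cell number in the endothelial cell/PBMC co-culture was quantified at 96 h by SRB staining (0.1% SRB, 10% TCA fixation, read at 560 nm). Curves were fitted in both directions relative to DMSO baseline.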

[17] = molecular target: human CYP2J2, CYP2J2 (gene 1573) (UniProt P51589); assay: NVS_ADME_hCYP2J2: NovaScreen (NVS) CYP450-related Enzyme Activity (ADME) Assay for human CYP2J2 (AID 2283106; active means hit-call score of the fitted dose curve at least 0.9, where 1 is the maximum)
Method in brief: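 Chemicals were first tested at 10 uM in duplicate, and hits meeting criteria such as 30% inhibition were run in singleton concentration series with a 20 uM top concentration. Enzyme activity of recombinant CYP2J2 was measured by fluorescence after 1 h, relative to acetonitrile.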

[18] = molecular target: human CYP2C8, CYP2C8 (gene 1558) (UniProt P10632); assay: NVS_ADME_hCYP2C8: NovaScreen (NVS) CYP450-related Enzyme Activity (ADME) Assay for human CYP2C8 (AID 2283104)
Method in brief: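 Fluorescence readout of substrate turnover by recombinant CYP2C8 after 0.5 h, baseline acetonitrile. Single-concentration duplicate screen at 10 uM preceded singleton concentration series (max 20 uM) for compounds passing the inhibition threshold.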

Measured: AC50

Sequence of E-selectin (Homo sapiens) (P16581 whole entry, looked up): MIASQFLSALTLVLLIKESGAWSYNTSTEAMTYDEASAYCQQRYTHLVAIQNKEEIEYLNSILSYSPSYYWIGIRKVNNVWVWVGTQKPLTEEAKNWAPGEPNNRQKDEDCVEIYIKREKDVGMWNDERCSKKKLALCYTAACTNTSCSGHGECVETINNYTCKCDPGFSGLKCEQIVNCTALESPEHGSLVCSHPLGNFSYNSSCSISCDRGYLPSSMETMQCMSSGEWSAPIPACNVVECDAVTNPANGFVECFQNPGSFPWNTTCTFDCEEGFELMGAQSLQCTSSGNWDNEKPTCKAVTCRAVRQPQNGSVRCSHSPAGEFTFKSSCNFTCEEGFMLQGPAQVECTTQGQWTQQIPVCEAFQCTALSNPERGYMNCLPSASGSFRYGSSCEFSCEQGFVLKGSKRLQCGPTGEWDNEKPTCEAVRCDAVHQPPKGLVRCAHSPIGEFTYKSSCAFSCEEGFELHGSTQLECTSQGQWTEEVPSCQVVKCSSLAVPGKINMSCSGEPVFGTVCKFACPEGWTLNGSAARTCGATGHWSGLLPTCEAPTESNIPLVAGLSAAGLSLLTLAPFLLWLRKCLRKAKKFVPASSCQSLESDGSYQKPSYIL
Sequence of human CYP2B6, CYP2B6 (gene 1555) (P20813 whole entry, looked up): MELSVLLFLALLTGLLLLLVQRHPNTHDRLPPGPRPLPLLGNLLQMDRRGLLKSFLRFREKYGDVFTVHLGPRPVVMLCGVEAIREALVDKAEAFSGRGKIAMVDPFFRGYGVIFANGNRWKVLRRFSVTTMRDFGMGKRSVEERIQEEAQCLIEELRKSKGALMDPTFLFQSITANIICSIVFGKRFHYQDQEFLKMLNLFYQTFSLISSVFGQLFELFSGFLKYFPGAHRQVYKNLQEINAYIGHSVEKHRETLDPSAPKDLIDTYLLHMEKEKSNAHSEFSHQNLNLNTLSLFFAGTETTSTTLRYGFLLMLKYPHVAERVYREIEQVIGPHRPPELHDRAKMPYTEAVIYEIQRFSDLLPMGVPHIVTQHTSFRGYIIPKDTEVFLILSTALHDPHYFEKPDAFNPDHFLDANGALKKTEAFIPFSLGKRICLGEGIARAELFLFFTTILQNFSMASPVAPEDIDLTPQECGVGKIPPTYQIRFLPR
Sequence of human CYP1A2, CYP1A2 (gene 1544) (P05177 whole entry, looked up): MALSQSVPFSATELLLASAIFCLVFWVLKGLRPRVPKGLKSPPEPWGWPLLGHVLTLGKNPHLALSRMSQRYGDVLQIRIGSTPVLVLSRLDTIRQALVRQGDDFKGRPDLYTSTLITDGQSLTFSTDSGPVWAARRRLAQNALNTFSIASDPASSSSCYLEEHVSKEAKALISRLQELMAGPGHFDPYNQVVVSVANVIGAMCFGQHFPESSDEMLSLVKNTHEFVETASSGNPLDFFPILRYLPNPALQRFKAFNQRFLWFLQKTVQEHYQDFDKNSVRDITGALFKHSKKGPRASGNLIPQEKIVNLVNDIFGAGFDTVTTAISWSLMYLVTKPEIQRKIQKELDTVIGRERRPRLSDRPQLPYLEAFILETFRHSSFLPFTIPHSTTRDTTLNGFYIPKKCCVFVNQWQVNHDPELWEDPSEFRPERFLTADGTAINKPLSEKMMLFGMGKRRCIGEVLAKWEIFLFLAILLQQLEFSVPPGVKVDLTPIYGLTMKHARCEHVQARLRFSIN
Sequence of human CYP2D6, CYP2D6 (gene 1565) (P10635 whole entry, looked up): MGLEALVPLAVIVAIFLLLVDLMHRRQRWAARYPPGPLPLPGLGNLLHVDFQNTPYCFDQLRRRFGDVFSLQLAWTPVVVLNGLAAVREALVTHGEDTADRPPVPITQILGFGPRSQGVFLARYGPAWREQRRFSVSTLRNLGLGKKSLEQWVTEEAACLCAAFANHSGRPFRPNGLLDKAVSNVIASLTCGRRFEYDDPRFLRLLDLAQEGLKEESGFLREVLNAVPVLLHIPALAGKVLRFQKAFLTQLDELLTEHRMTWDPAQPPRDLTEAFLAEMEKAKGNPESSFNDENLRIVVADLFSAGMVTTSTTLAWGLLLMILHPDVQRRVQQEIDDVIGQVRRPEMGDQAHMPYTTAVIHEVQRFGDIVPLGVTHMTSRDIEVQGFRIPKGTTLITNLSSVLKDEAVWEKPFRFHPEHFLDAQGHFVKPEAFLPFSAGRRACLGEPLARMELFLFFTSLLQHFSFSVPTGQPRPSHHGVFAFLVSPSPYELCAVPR
Sequence of human CYP2C9, CYP2C9 (gene 1559) (P11712 whole entry, looked up): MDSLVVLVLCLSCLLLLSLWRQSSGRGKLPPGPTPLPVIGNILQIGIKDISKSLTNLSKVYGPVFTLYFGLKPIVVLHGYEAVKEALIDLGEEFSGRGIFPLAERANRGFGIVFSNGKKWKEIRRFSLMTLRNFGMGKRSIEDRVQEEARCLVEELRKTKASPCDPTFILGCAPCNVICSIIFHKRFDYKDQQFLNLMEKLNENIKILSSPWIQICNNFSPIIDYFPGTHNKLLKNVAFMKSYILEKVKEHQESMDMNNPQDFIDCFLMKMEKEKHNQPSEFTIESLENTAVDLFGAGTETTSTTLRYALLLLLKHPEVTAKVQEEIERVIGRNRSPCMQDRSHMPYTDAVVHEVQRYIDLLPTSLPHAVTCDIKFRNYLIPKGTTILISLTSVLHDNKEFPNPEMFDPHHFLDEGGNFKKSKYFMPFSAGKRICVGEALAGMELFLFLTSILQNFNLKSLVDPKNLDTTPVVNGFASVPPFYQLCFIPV
Sequence of Cytochrome P450 3A4 (Homo sapiens) (P08684 whole entry, looked up): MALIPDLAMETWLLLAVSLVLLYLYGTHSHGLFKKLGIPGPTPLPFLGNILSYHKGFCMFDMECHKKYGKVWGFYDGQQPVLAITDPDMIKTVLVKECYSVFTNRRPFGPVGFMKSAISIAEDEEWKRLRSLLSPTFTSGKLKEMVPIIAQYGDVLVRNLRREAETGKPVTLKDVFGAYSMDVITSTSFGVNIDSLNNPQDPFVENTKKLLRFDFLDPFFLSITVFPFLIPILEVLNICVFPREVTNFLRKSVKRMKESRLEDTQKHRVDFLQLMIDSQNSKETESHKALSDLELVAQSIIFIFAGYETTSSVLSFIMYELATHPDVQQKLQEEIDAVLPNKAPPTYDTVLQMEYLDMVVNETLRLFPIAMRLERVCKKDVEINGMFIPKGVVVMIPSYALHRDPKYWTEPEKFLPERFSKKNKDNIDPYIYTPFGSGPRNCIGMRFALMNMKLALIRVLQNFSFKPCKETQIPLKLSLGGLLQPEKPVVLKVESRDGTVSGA
Sequence of human CYP19A1, CYP19A1 (gene 1588) (P11511 whole entry, looked up): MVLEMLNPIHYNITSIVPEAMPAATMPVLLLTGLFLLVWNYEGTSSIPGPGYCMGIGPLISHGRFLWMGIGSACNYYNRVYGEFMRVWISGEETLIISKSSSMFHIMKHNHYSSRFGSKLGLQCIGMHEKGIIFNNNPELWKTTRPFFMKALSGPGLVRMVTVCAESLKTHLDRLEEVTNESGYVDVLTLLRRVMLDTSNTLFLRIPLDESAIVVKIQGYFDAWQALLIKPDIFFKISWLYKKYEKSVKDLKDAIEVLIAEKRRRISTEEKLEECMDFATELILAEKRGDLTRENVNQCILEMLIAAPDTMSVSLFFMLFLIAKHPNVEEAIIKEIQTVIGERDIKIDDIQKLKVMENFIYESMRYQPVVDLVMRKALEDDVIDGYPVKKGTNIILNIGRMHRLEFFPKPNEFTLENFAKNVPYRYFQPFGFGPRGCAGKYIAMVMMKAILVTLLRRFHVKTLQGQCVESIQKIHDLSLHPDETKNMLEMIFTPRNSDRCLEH
Sequence of human CYP2C8, CYP2C8 (gene 1558) (P10632 whole entry, looked up): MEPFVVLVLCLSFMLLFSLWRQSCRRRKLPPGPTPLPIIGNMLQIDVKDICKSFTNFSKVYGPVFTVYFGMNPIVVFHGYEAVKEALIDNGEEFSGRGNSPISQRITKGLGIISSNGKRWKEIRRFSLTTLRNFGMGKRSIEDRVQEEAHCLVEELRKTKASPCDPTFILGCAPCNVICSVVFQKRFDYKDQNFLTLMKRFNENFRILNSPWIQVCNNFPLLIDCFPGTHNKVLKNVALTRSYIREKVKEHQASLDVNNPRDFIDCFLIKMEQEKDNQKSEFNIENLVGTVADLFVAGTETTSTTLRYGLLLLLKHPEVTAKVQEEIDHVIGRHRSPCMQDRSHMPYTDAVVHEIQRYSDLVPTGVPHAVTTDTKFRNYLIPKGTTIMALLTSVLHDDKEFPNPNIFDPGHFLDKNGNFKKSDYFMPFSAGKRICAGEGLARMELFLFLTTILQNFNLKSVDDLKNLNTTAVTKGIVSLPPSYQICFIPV
Sequence of rat CYP2A1, Cyp2a1 (gene 24894) (P11711 whole entry, looked up): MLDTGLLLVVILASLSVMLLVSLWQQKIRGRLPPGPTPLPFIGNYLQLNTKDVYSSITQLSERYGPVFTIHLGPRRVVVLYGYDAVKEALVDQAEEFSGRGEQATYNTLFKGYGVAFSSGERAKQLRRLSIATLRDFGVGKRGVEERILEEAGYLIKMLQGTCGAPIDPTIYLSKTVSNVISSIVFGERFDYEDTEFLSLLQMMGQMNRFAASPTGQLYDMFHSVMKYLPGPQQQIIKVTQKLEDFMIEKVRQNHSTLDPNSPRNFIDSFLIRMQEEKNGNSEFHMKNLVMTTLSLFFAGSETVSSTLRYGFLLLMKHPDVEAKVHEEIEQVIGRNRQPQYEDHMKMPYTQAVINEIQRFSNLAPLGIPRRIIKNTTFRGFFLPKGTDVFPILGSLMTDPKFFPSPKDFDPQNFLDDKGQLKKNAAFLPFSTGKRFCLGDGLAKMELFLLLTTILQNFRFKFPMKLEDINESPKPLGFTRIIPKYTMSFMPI

Oc1ccc(Cl)cc1Cc1ccccc1
inactive: [7] | [8] | [10] | [13]
active: [1] 34.9 µM [middle of 7 runs] | [2] 32.5 µM [middle of 5 runs] | [3] 36.8 µM [middle of 7 runs] | [4] 27.2 µM [middle of 7 runs] | [5] 31.7 µM [middle of 7 runs] | [6] 29.4 µM [middle of 7 runs] | [7] 3.11 µM and 2.49 µM | [9] 7.66 µM [middle of 6 runs] | [11] 10 µM | [12] 6.54 µM [middle of 7 runs] | [14] 3.27 µM [middle of 7 runs] | [15] 5.61 µM

O=C(O)CCCOc1ccc(Cl)cc1Cl
active: [14] 12.1 µM
inactive: [1] | [2] | [3] | [4] | [5] | [16] | [6] | [7]

[2H]C1([2H])[n+]2ccccc2-c2cccc[n+]2C1([2H])[2H]
inactive: [1] | [2] | [3] | [4] | [5] | [16] | [6]
active: [11] 2.03 µM | [13] 2.25 µM

COP(=S)(OC)Oc1ccc(SC)c(C)c1
active: [2] 33.6 µM | [9] 8.76 µM | [10] 2.76 µM | [17] 1.06 µM | [12] 5.54 µM | [14] 2.45 µM | [15] 5.64 µM
inactive: [1] | [3] | [4] | [5] | [16] | [6]

O=C1c2ccccc2C(=O)N1SC(Cl)(Cl)Cl
inactive: [1] | [2] | [3] | [4] | [5] | [6] | [11] | [14]
active: [16] 23.4 µM | [7] 1.01 µM | [18] 0.245 µM

O=C(NC(=O)c1c(F)cccc1F)Nc1ccc(OC(F)(F)C(F)OC(F)(F)F)c(Cl)c1 (stereo unspecified)
active: [1] 32.2 µM | [2] 9.18 µM | [4] 8.44 µM | [16] 9.75 µM
inactive: [3] | [5] | [6] | [18]
